Measured values as given in PubChem BioAssay (NCATS).
Results filed as inconclusive are left out. Activity calls are given as the source filed them. Calls come from the whole dose curve; as a rule, active = well fitted inhibition curve with a large enough effect; inconclusive = small, poorly fitted or top-dose-only effect; inactive = flat fitted curve, though single readings scatter.

Assay: P-glycoprotein substrates identified in KB-8-5-11 adenocarcinoma cell line, qHTS therapeutic library screen (AID 1346987); note: nearly all actives have a fitted effect of over 65% in size
Conditions: KB-8-5-11 (P-gp overexpressing) viability, CellTiter-Glo, 72 h; series mostly up to 44.5 µM; activity change, negative = cytotoxicity: at the top concentration
Summary of the method: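 KB-8-5-11, a colchicine-selected P-gp-overexpressing KB-3-1 subline, was grown without colchicine for the assay. Cells were seeded at 500 cells/well, dosed in concentration-response and incubated 72 h at 37 degree C, 5% CO2. Viability was read by CellTiter-Glo luminescence.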
% is set by controls: 0 for no effect and ±100 for the full control effect.

SMILES | outcome | activity change, negative = cytotoxicity
O=C(O)Cc1cn([C@@H]2OC[C@@H](O[C@@H]3O[C@H](CO)[C@@H](O)[C@H](O)[C@H]3O)[C@H](O)[C@H]2O[C@@H]2O[C@H](CO)[C@@H](O)[C@H](O)[C@H]2O)c2ccccc12 | inactive [at 17.3 µM] | 
C=C(C)[C@H]1CC[C@]2(C(=O)O)CC[C@]3(C)C(CCC4[C@@]5(C)CCC(=O)C(C)(C)C5CC[C@]43C)C12 (stereo partly drawn) |  | -27.5% [at 17.3 µM] (inactive)
C/C(=C/CO)CC[C@H]1[C@]2(C)C[C@H](O)CC(C)(C)[C@H]2CC[C@]1(C)O |  | 4.85% (inactive)
C=C1CCC(OC(C)=O)C2(C)CC3OC(=O)C(C)=C3CC12 (stereo not drawn) |  | -4.92% (inactive)
CC1(C)CC[C@]2(C(=O)O)CC[C@]3(C)C(=CCC4[C@@]5(C)C[C@@H](O)[C@H](O)[C@@](C)(CO)C5CC[C@]43C)C2C1 (stereo partly drawn) |  | 0.917% [at 17.3 µM] (inactive)
CC1(C)C(=O)N2c3ccccc3C(O)(CC(C(=O)O)n3cnc4ccccc4c3=O)C2N1O (stereo not drawn) | inactive [at 17.3 µM] | 
CC[C@H](NC(=O)c1c(O)c(-c2ccccc2)nc2ccccc12)c1ccccc1 |  | -21% (inactive)
CC(CC12CCCN1C(=O)C1CCCN1C2=O)OC(N)=O (stereo not drawn) | inactive | 
